Source: PubChem BioAssay AID740 (SRMLSC, 2007)
Hit rate of the full screen: of about 96,000 compounds, about 65 (0.07%) were called active. This excerpt belongs to a sample that is enriched for actives. Values without a mark were called inactive. Rule as the data show it: active = inhibition above about 25%; inactive = the rest.

Assay: unspecified inhibition readout at 50 µM (AID 740)
Conditions: unspecified screen; stronger effect = higher value

SMILES	inhibition
CC1CC(C)CN(C(=O)COc2ccc(-c3nnco3)cc2)C1 (stereo not given)	inactive
COCCn1c(SCC(=O)Nc2cc(C)cc(C)c2)nnc1C(C)C	1.46%
COC(=O)C(C(=O)OC)C(C[N+](=O)[O-])c1ccc(OC)cc1 (stereo not given)	inactive
COc1ccc(C(=O)OCC(=O)Nc2ccc(OC(F)F)cc2)c(OC)c1	inactive
CC1(C)Cc2c(c(N3CCOCC3)nc3sc4c(NN)ncnc4c23)CS1	27.3% (active)
COc1ccc(-c2noc(CCN3C(=O)c4ccccc4C3=O)n2)cc1OC	0.08%
O=c1c2ccccc2nc2c3ccccc3c(NCc3ccco3)nn12	0.85%
CC(C)(C)c1ccc(S(=O)(=O)n2c(CN3CCOCC3)nc3ccccc32)cc1	0.34%
C(=C\c1ccccc1)/CSc1nnc(-c2cccnc2)o1	0.18%
Cc1ccc(/C=C2/SC(=S)N(CC(=O)Nc3ncc(Cc4ccc(C)cc4)s3)C2=O)cc1	0.58%
Cc1cc(C)n(-c2nc(SCCN(C)C)c3c4c(sc3n2)CCCC4)n1	inactive
CCOC(=O)c1c(NC(=O)CN2CCOCC2)sc2c1CC(C)(C)OC2	1.02%
COc1ccccc1Cn1c(=O)c2ccccc2n2c(SCc3csc(C)n3)nnc12	0.93%
O=C(c1cc(-c2ccc(Cl)cc2)n(-c2ccc(Cl)cc2)n1)N1CCOCC1	1.77%
Cc1cc2oc(C(=O)Nc3cccnc3)c(C)c2cc1C	inactive
COC(=O)c1ccc2ccn(CC(=O)NC(C)C)c2c1	inactive
CCC1(c2cccc(Cl)c2)NC(=O)N(Cc2cc(C(=O)OC)c(C)o2)C1=O (stereo not given)	inactive
CC(=O)N=C1SC2CS(=O)(=O)CC2N1c1c(Cl)cccc1Cl (stereo not given)	0.54%
COCc1cc(=O)n2c(-c3ccccc3OC)n[nH]c2n1	inactive
COc1cccc(CNC(=O)CCS(=O)(=O)c2cccc3nsnc23)c1	0.1%
CC(NC(=O)c1ccc(NS(C)(=O)=O)cc1)c1ccccc1 (stereo not given)	1.26%
Cc1c(NC(=O)c2c(F)c(F)c(F)c(F)c2F)c(=O)n(-c2ccccc2)n1C	0.88%
COc1ccc(-c2cc(C(F)(F)F)nc(SCCC(=O)Nc3cc(C)on3)n2)cc1	inactive

SMILES	inhibition
CCNc1nc(NCC)nc(SCCOC(=O)COc2ccc(Cl)cc2Cl)n1	inactive
O=C(Nc1ccccc1-c1ccccc1)c1ccc(NC(=O)c2ccco2)cc1	61.8% (active)
O=C(CN1CCN(c2ncccn2)CC1)NCCC1=CCCCC1	50.1% (active)
Cc1nc2ccccc2c(=O)n1C1CCCCCC1	1.75%
COC(=O)c1ccc(C2NC(=S)N(c3ccccc3)C(C)=C2C(=O)Nc2ccccc2OC)cc1 (stereo not given)	inactive
C=CCNC(=S)Nc1cccc2ccccc12	0.02%
COc1cc2[nH]c(=O)n(CCC(=O)NC3CCCC3)c(=O)c2cc1OC	0.82%
Cc1ccccc1NS(=O)(=O)c1ccc(C2CNC(=O)C2)cc1 (stereo not given)	0.38%
O=C(NC1CCCC1)C1(c2ccccc2)CCN(S(=O)(=O)c2ccccc2)CC1	1.06%
O=C1CSC(=S)N1Cc1cccnc1	28.6% (active)
Cc1cc(C(=O)CSc2nnnn2-c2ccc(Cl)cc2)c(C)n1CC1CCCO1 (stereo not given)	0.29%
COc1ccc(C(=O)C(CN2CCOCC2)c2ccccc2)cc1 (stereo not given)	41.7% (active)
COc1ccccc1NC(=O)C1CC(=O)OC1c1ccccc1 (stereo not given)	inactive
COc1cccc(C2=NOC(C(=O)Nc3cc(C)nn3-c3ccccc3)C2)c1OC (stereo not given)	inactive
C=CCN(c1ccc(C(=O)N2CCCC2)cc1)S(C)(=O)=O	inactive
CCn1c(N2CCN(CC(=O)c3c[nH]c4ccccc34)CC2)nc2c1c(=O)[nH]c(=O)n2C	0.91%
S=C(Nc1ccccc1)N1CCn2c1nc1ccccc12	69.1% (active)
CC(NC(=O)C1CCCN1S(=O)(=O)c1cccc2cccnc12)c1ccccc1 (stereo not given)	3.39%
O=C1NCCCc2c1oc1cc(Br)c(O)c(Br)c21	4.63%
Cc1ccccc1N(CC(=O)NC1CCCC1)C(=O)c1oc(C(C)(C)C)cc1C	2.02%
O=S(=O)(c1ccccc1)N1C2CCC1CC(O)(c1cccnc1)C2 (stereo not given)	0.08%
COCCNC(=O)C(c1ccccc1C)N(CCOC)C(=O)Cn1nnc2ccccc21 (stereo not given)	1.03%
O=C(NCc1cccs1)c1ccc(N2CCCCC2)nc1	26% (active)

SMILES	inhibition
CCc1c(C)nc2[nH]nc(NC(=O)C(F)(F)F)n2c1=O	1.45%
CCSc1nnc([C@H](Cc2ccccc2)NC(=O)OC(C)(C)C)o1	26.7% (active)
CNS(=O)(=O)c1cccc(C(=O)Nc2cccc(Cl)c2)c1	inactive
NS(=O)(=O)c1ccc(CCNC(=O)C2CCCCN2S(=O)(=O)c2ccccc2)cc1 (stereo not given)	80.3% (active)
CCCCCC(O)CCc1n[nH]c(=S)n1-c1ccccc1 (stereo not given)	inactive
O=C(Nc1ccc(-c2nnc(-c3ccco3)o2)cc1)C(c1ccccc1)c1ccccc1	0.04%
OC(CN1CCOCC1)Cn1c(-c2cccc(Cl)c2)nc2ccccc21 (stereo not given)	1.12%
COC(=O)Cn1cc(C(=O)OC)c2ccccc21	inactive
O=C(c1ccc(F)cc1)C(CN1CCOCC1)c1ccccc1 (stereo not given)	inactive
NC(=O)c1c(NC(=O)CSc2nnc(Cc3ccccc3)n2Cc2ccco2)sc2c1CCC2	27% (active)
O=C(CSc1ccc2nnc(-c3ccncc3)n2n1)NCc1ccco1	28.9% (active)
CC(=O)Nc1sc(C)c(C)c1C(=O)OC1CCOC1=O (stereo not given)	inactive
C=CCOc1ccc(/C(CC)=N/O)c(OC)c1	1.57%
Cc1ccccc1NC(=O)c1ccc(NC(=O)c2ccco2)cc1	inactive
NC(=S)NNc1cccc(Cl)c1	inactive
Cc1cc(C)n(S(=O)(=O)Cc2ccccc2)n1	0.57%
Cc1nc2nc(-c3ccccc3)[nH]n2c(=O)c1Cc1ccccc1	62% (active)
CCOC(=O)/C=C1\SCC(=O)N1CC(=O)NC12CC3CC(CC(C3)C1)C2	39.9% (active)
CN(C)c1cccc(C(=O)Nc2ccc3nc4n(c(=O)c3c2)CCCCC4)c1	26.5% (active)
O=C(c1cnn2c(C(F)(F)F)cc(-c3ccccc3)nc12)N1CCC2(CC1)OCCO2	1.61%
Nc1nc(SCc2ccccc2)[nH]c(=O)c1-c1ccccc1	inactive
Cc1nc2scc(-c3ccccc3)c2c(=O)n1/N=C/c1ccco1	inactive
CCS(=O)(=O)Nc1cc(-c2nc3cccnc3s2)ccc1C	0.46%

SMILES	inhibition
CC#CCCC(=O)N1C=Cc2ccccc2C1C#N (stereo not given)	inactive
O=C(CSc1ncccc1C(=O)O)NCCC1=CCCCC1	inactive
Cc1ccccc1C(=O)Nc1ccc2nc3n(c(=O)c2c1)CCC3	0.71%
Cc1cc(C(=O)Nc2c(C)n(C)n(-c3ccccc3)c2=O)cs1	28.9% (active)
Cc1nc2scc(-c3ccco3)c2c(=O)n1/N=C/N(C)C	25.3% (active)
O=C(Nc1cccc(O)c1)c1noc2c1CCc1ccccc1-2	66.5% (active)
CCSc1nnc(-c2ccc(Cl)cc2Cl)o1	1.81%
COc1ccc([C@H]2[C@H](C(=O)C(C)(C)C)N3N=Cc4ccccc4C3[C@]23N=C(c2ccccc2)OC3=O)cc1 (stereo not given in full)	inactive
Nc1nc(Nc2cccc(C(F)(F)F)c2)nc(C(F)(F)F)n1	inactive
CC(c1ccco1)N(C(=O)COc1ccccc1[N+](=O)[O-])c1ccccn1 (stereo not given)	0.73%
Cc1c(NC(=O)c2cccc(F)c2)c(=O)n(-c2ccccc2)n1C	inactive
O=C(COC(=O)C(Cc1ccccc1)NC(=O)c1ccco1)NC1CC1 (stereo not given)	2.73%
COc1cccc(NS(=O)(=O)c2ccc3[nH]cc(C(=O)NCCC(C)C)c(=O)c3c2)c1	1.2%
O=C(Nc1c(-c2ccccc2)nc2sccn12)c1ccccc1	48.5% (active)
CC(=O)Nc1cccc(C(=O)Nc2ccccc2C(=O)O)c1	0.32%
O=C(NCCN1CCOCC1)N1c2ccccc2Sc2ccccc21	0.23%
CC(=O)N1CCN(S(=O)(=O)c2cccc(C(=O)Nc3nc4c(s3)CCCC4)c2)CC1	0.78%
O=C(Nc1ccccc1)N1CCn2c1nc1ccccc12	1.31%
Cc1cccc(NC(=O)Cc2cccs2)n1	0.37%
CCOC(=O)C1C(=O)NC(c2ccccc2)=NC1c1ccc(C(C)C)cc1 (stereo not given)	1.01%
COc1ccc2nnc(-c3ccccc3)n2n1	1.04%
